From PubChem BioAssay (NCI)
Compounds without any hit were thinned out: in the full panel of roughly 83,000, 20% have a hit.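 In brief: 96-well plates, 48 h treatment, single concentration, percent growth endpoint.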 Values without a mark were called inactive. Active and inactive are the calls of the source. The calls were made as follows: active = growth percent below 10; inactive = the rest.

Test system: HT29 colon
Assay: NCI-60 one-dose screen, 48 h (100 = growth as untreated, 0 = no growth, -100 = all killed)
Details: 10 µM unless noted

Row | Structure (SMILES) | growth
1 | CNc1cc(C(=O)O)nc(NC)n1 | 104%
2 | Brc1ccc2c(c1)CN(C1CCCCC1)CO2 | 103%
3 | CCN=C1C=CC(=C(c2ccc(N(CC)CC)cc2)c2ccc(N(CC)CC)cc2)c2ccccc21 | -59.7% (active)
4 | O=C(CSc1nc2ccc([N+](=O)[O-])cc2[nH]1)Nc1ccc(F)c(Cl)c1 | 14.4%
5 | COc1ccc(-c2ccc(NNC(=O)c3ccc(F)cc3)nn2)cc1OC | 59.7%
6 | CCOC(CNC(=O)c1cccc([N+](=O)[O-])c1)OCC | 111%
7 | CN(C)C(=S)Sc1ccc([N+](=O)[O-])cc1[N+](=O)[O-] | -16.6% (active)
8 | CCN(CC)CC(C)Nc1ccc(C)c2sc3ccccc3c(=O)c12 (stereo unspecified) | 26.8%
9 | CN(C)Cc1ccc[nH]1 | 114%
10 | CNC(=O)c1cc(Oc2cccc3nc(NC(=O)Nc4cc(C(F)(F)F)cc(C(F)(F)F)c4)ccc23)ccn1 | 16%
11 | CC1=CC[C@@H]2C(C)(C)[C@@H](O)CC[C@@]2(C)[C@@H]1COc1ccc2ccc(=O)oc2c1 | 70.5%
12 | CC(=O)CC(=O)SC1=NCCS1 | 105%
13 | CSc1cccc([N+](=O)[O-])c1 | 90.2%
14 | O=C1/C(=C\c2cccn2Cc2ccccc2)c2ccccc2N1c1c(Cl)cccc1Cl | 52.4%
15 | COc1ncnc2c(-c3ccccc3)cn(COCc3ccccc3)c12 | 47.8%
16 | C=C(C)[C@@H]1CC[C@]2(C(=O)NCCCN)CC[C@]3(C)[C@H](CC[C@@H]4[C@@]5(C)CC[C@H](O)C(C)(C)[C@@H]5CC[C@]43C)[C@@H]12 | 3.9% [100 µM] (active)
17 | COc1ccc(/C=C/C=C\C(=O)c2ccc(-n3ccnc3)cc2)cc1 | 93.4%
18 | Cc1ccccc1-n1nnc(C(=O)Nc2nc3ccc(F)cc3s2)c1C | 73.2%
19 | O=C(N/N=C/c1ccc([N+](=O)[O-])cc1)c1ccc(Br)o1 | 106%

Row | Structure (SMILES) | growth
20 | Cc1nc(-c2ccccc2)sc1CC#N | 105%
21 | O=S(=O)(/N=c1/n(-c2ccccc2)nc2n1CCN2C1=NCCN1)c1ccc(-c2ccccc2)cc1 | 100%
22 | Nc1ccc2c(c1)Cc1cc(NC(=O)C(F)(F)F)ccc1-2 | 90.8%
23 | O=C(Nc1ccc(C(=O)/C=C/c2ccc(N3CCOCC3)cc2)cc1)Nc1ccc([N+](=O)[O-])cc1 | 88.6%
24 | C=CCc1nc2ccccc2s1 | 89.9%
25 | O=C(Nc1cc(F)cc2cccnc12)c1cnc(N2CCNCC2)cn1 | 36.8%
26 | C[n+]1c2ccccc2nc2c(N)cc(N)cc21 | 84.7%
27 | CCOC(=O)CCC[P+](c1ccccc1)(c1ccccc1)c1ccccc1 | 70.2%
28 | COc1ccc2nc3ccccc3c(NCCNCCO)c2c1 | -11.9% (active)
29 | c1nc(N2CCOCC2)c2[nH]ccc2n1 | 96%
30 | Oc1c(CNCCNCc2cc(Cl)cc(Cc3ccccc3)c2O)cc(Cl)cc1Cc1ccccc1 | 30.6%
31 | COc1cc(Cl)cc(-c2nn(C(=O)NS(=O)(=O)c3ccccc3)cc2-c2ccncc2)c1 | 41.1%
32 | COc1cccc(-c2[nH]c(=S)ncc2C(=O)c2ccccc2)c1 | 46.8%
33 | CC(C)(C)c1cc(C(=O)Nc2ccccc2C(=O)NCCN)cc(C(C)(C)C)c1 | -41.3% (active)
34 | N=C(N)c1ccc(-c2ccc(-c3ccc(-c4cccs4)s3)s2)cc1F | 72.6%
35 | Cc1c(Cn2cc(COc3ccc(Br)cc3)nn2)c(C)c(Cn2cc(COc3ccc(Br)cc3)nn2)c(C)c1Cn1cc(COc2ccc(Br)cc2)nn1 | 92.4%
36 | CCc1ccc(-c2ccc(COc3ccc(CC4SC(=O)NC4=O)cc3)cc2)cc1 (stereo unspecified) | 103%
37 | Cc1ccc(N)c(O)c1 | 95.8%
38 | CCCCN(CCCC)CC(O)c1ccc(OCc2ccccc2)c2ccccc12 (stereo unspecified) | 19.1%

Test system: SNB-75 CNS
Assay: as above
Details: 10 µM unless noted

Row | Structure (SMILES) | growth
39 | CNc1cc(C(=O)O)nc(NC)n1 | 90.9%
40 | Brc1ccc2c(c1)CN(C1CCCCC1)CO2 | 82.2%
41 | CCN=C1C=CC(=C(c2ccc(N(CC)CC)cc2)c2ccc(N(CC)CC)cc2)c2ccccc21 | -22% (active)
42 | O=C(CSc1nc2ccc([N+](=O)[O-])cc2[nH]1)Nc1ccc(F)c(Cl)c1 | 28.7%
43 | COc1ccc(-c2ccc(NNC(=O)c3ccc(F)cc3)nn2)cc1OC | 8.18% (active)
44 | CCOC(CNC(=O)c1cccc([N+](=O)[O-])c1)OCC | 82.6%
45 | CN(C)C(=S)Sc1ccc([N+](=O)[O-])cc1[N+](=O)[O-] | 57.4%
46 | CCN(CC)CC(C)Nc1ccc(C)c2sc3ccccc3c(=O)c12 (stereo unspecified) | 40.3%
47 | CN(C)Cc1ccc[nH]1 | 92.5%
48 | CNC(=O)c1cc(Oc2cccc3nc(NC(=O)Nc4cc(C(F)(F)F)cc(C(F)(F)F)c4)ccc23)ccn1 | -23.7% (active)
49 | CC1=CC[C@@H]2C(C)(C)[C@@H](O)CC[C@@]2(C)[C@@H]1COc1ccc2ccc(=O)oc2c1 | 62.1%
50 | CC(=O)CC(=O)SC1=NCCS1 | 109%
51 | CSc1cccc([N+](=O)[O-])c1 | 115%
52 | O=C1/C(=C\c2cccn2Cc2ccccc2)c2ccccc2N1c1c(Cl)cccc1Cl | 59.1%
53 | COc1ncnc2c(-c3ccccc3)cn(COCc3ccccc3)c12 | 99.8%
54 | C=C(C)[C@@H]1CC[C@]2(C(=O)NCCCN)CC[C@]3(C)[C@H](CC[C@@H]4[C@@]5(C)CC[C@H](O)C(C)(C)[C@@H]5CC[C@]43C)[C@@H]12 | -51.6% [100 µM] (active)
55 | COc1ccc(/C=C/C=C\C(=O)c2ccc(-n3ccnc3)cc2)cc1 | 90.8%
56 | Cc1ccccc1-n1nnc(C(=O)Nc2nc3ccc(F)cc3s2)c1C | 64%
57 | O=C(N/N=C/c1ccc([N+](=O)[O-])cc1)c1ccc(Br)o1 | 105%

Row | Structure (SMILES) | growth
58 | Cc1nc(-c2ccccc2)sc1CC#N | 113%
59 | O=S(=O)(/N=c1/n(-c2ccccc2)nc2n1CCN2C1=NCCN1)c1ccc(-c2ccccc2)cc1 | 85%
60 | Nc1ccc2c(c1)Cc1cc(NC(=O)C(F)(F)F)ccc1-2 | 98.6%
61 | O=C(Nc1ccc(C(=O)/C=C/c2ccc(N3CCOCC3)cc2)cc1)Nc1ccc([N+](=O)[O-])cc1 | 94.7%
62 | C=CCc1nc2ccccc2s1 | 90.2%
63 | O=C(Nc1cc(F)cc2cccnc12)c1cnc(N2CCNCC2)cn1 | 82.7%
64 | C[n+]1c2ccccc2nc2c(N)cc(N)cc21 | 75.2%
65 | CCOC(=O)CCC[P+](c1ccccc1)(c1ccccc1)c1ccccc1 | 86.8%
66 | COc1ccc2nc3ccccc3c(NCCNCCO)c2c1 | -53.2% (active)
67 | c1nc(N2CCOCC2)c2[nH]ccc2n1 | 97.6%
68 | Oc1c(CNCCNCc2cc(Cl)cc(Cc3ccccc3)c2O)cc(Cl)cc1Cc1ccccc1 | 28.4%
69 | COc1cc(Cl)cc(-c2nn(C(=O)NS(=O)(=O)c3ccccc3)cc2-c2ccncc2)c1 | 3.59% (active)
70 | COc1cccc(-c2[nH]c(=S)ncc2C(=O)c2ccccc2)c1 | 66.6%
71 | CC(C)(C)c1cc(C(=O)Nc2ccccc2C(=O)NCCN)cc(C(C)(C)C)c1 | 66.5%
72 | N=C(N)c1ccc(-c2ccc(-c3ccc(-c4cccs4)s3)s2)cc1F | 84.8%
73 | Cc1c(Cn2cc(COc3ccc(Br)cc3)nn2)c(C)c(Cn2cc(COc3ccc(Br)cc3)nn2)c(C)c1Cn1cc(COc2ccc(Br)cc2)nn1 | 81.1%
74 | CCc1ccc(-c2ccc(COc3ccc(CC4SC(=O)NC4=O)cc3)cc2)cc1 (stereo unspecified) | 76.2%
75 | Cc1ccc(N)c(O)c1 | 32.7%
76 | CCCCN(CCCC)CC(O)c1ccc(OCc2ccccc2)c2ccccc12 (stereo unspecified) | 80.4%
